# Reference: the supplement of paper PMC12669032
# Values without a mark were called inactive.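 Rule for the calls: active = AUC reduced over 20% with Padj below 0.05 in at least 2 of 3 replicates; inactive = otherwise.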
# Legend:
# Experiment in all cases: growth AUC relative to DMSO control (median of replicates) (fraction); higher = more growth (less inhibition), active = hit call of the paper
# Details in all cases: 20 µM; 24 h
# Akkermansia muciniphila = tested on: Akkermansia muciniphila
# Outline: (§1)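 Each value is the median of three biological replicates, grown on separate days, of a gut bacterial monoculture incubated anaerobically at 37 °C in mGAM with 20 µM compound (1% DMSO). Cultures started at OD600 0.05 and were read at OD600 hourly for 24 h, with the minimum OD set to 0. Area under the growth curve was normalised to the plate median of solvent-only wells, or to row and column medians on the industrial chemical plate.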
# Bacteroides caccae = tested on: Bacteroides caccae
# Outline: as §1
# Bacteroides clarus = tested on: Bacteroides clarus
# Outline: as §1
# Bacteroides dorei = tested on: Bacteroides dorei
# Outline: as §1
# Bacteroides stercoris = tested on: Bacteroides stercoris
# Outline: as §1
# [1] = tested on: Bacteroides thetaiotaomicron
# Outline: as §1
# Bacteroides uniformis = tested on: Bacteroides uniformis
# Outline: as §1
# [2] = tested on: Bifidobacterium longum subsp. longum
# Outline: as §1
# Clostridium difficile = tested on: Clostridium difficile
# Outline: as §1
# Collinsella aerofaciens = tested on: Collinsella aerofaciens
# Outline: as §1
# Coprococcus comes = tested on: Coprococcus comes
# Outline: as §1
# Escherichia coli ED1a = tested on: Escherichia coli ED1a
# Outline: as §1
# Escherichia coli IAI1 = tested on: Escherichia coli IAI1
# Outline: as §1
# Eubacterium rectale = tested on: Eubacterium rectale
# Outline: as §1
# [3] = tested on: Fusobacterium nucleatum subsp. animalis
# Outline: as §1
# Lactobacillus gasseri = tested on: Lactobacillus gasseri
# Outline: as §1
# Lactobacillus paracasei = tested on: Lactobacillus paracasei
# Outline: as §1
# Odoribacter splanchnicus = tested on: Odoribacter splanchnicus
# Outline: as §1
# [4] = tested on: Parabacteroides distasonis
# Outline: as §1
# Parabacteroides merdae = tested on: Parabacteroides merdae
# Outline: as §1
SMILES,growth AUC (Akkermansia muciniphila),growth AUC (Bacteroides caccae),growth AUC (Bacteroides clarus),growth AUC (Bacteroides dorei),growth AUC (Bacteroides stercoris),growth AUC [1],growth AUC (Bacteroides uniformis),growth AUC [2],growth AUC (Clostridium difficile),growth AUC (Collinsella aerofaciens),growth AUC (Coprococcus comes),growth AUC (Escherichia coli ED1a),growth AUC (Escherichia coli IAI1),growth AUC (Eubacterium rectale),growth AUC [3],growth AUC (Lactobacillus gasseri),growth AUC (Lactobacillus paracasei),growth AUC (Odoribacter splanchnicus),growth AUC [4],growth AUC (Parabacteroides merdae)
O=c1oc(-c2ccccc2)nc2ccccc12,0.96,1.01,0.984,0.979,0.955,0.966,0.971,0.947,0.994,0.976,0.996,0.967,0.946,0.948,0.935,0.971,0.915,0.893,1.05,0.988
O=C(O)COc1ccc(Cl)c2cccnc12,0.981,1.03,1.03,0.976,1.14,0.997,1,0.99,0.954,1.02,0.997,1.05,1.04,1.02,1.11,1.07,1.01,1.01,1,1
FC(F)(F)c1cccc(C(c2ccccc2)(c2ccccc2)n2cncn2)c1,0.852,0.02 (active),0.93,0.92,0.892,0.869,0.877,0.948,1.04,0.924,0.713,0.975,0.959,0.646 (active),0.899,0.851,1.11,1.03,0.842,0.619 (active)
COc1cc(OC)nc(NC(=O)NS(=O)(=O)c2c(Cl)nc3ccccn23)n1,1.06,1.02,1,1.02,1.1,1,1.02,1.02,1,1.03,0.981,1.01,1.01,1.01,1.13,1.06,1.11,0.984,1.02,1.04
NC(=O)c1nn(-c2c(Cl)cc(C(F)(F)F)cc2Cl)c(N)c1S(=O)C(F)(F)F (stereo not given),0.886,0.973,0.953,0.995,0.965,0.972,0.977,0.976,1,0.985,0.958,0.964,0.983,1.07,0.945,0.937,0.982,0.948,1.02,0.962
COC(=O)C(C)Oc1ccc(Cl)cc1C (stereo not given),0.866,0.999,0.996,1,1.15,1,1,1,0.974,1.04,1.04,0.991,1,0.997,1.03,1.06,1.01,1.02,1.02,1.05
O=C(Nc1ccc(Cl)cc1C(O)c1ccccc1)c1ccncc1 (stereo not given),1.04,0.985,0.946,1.01,0.878,0.97,0.987,1.01,0.982,0.994,1.04,0.997,0.958,1.12,1.08,0.966,0.943,0.971,0.983,0.979
COCC(=O)N(c1c(C)cccc1C)C(C)C(=O)O (stereo not given),1.09,0.998,1,1.01,1.13,1.04,0.997,0.951,0.95,1.08,1.01,1,1.01,1.09,1.15,1.04,1.02,1.01,1.01,1.05
Cc1cc(C)cc(O)c1,0.865,1.04,0.983,1.01,1,1.01,1,0.906,1.03,1.02,1.02,0.953,0.984,0.95,0.923,1.01,0.958,0.988,1.01,0.988
CCOc1ccc2c(c1)C(C)=CC(C)(C)N2,0.9,1.04,1,1,1.01,0.995,1.01,1.03,1.02,1.02,1.03,1.03,0.986,1.06,1.03,0.992,1.02,1.07,0.97,1.01
O=C1NCC[n+]2ccccc21.[Br-],1.13,0.985,1.01,0.761,0.984,0.972,1.02,0.972,1.01,0.97,1.02,0.966,0.978,1.07,0.908,0.882,0.961,0.968,0.923,0.972
O=C(O)C1(C(=O)Nc2ccc(Cl)cc2Cl)CC1,1.06,1.06,0.956,1.05,1.1,1.03,1.04,0.998,1.01,1.01,1.01,1.02,1.02,0.98,1.03,0.955,0.999,0.994,0.909,1.01
CCC/C(=N\OCC(C)Oc1ccc(Cl)cc1)C1=C(O)CC(C2CCCSC2)CC1=O (stereo not given),0.924,0.949,0.958,1,0.843,0.901,0.939,0.91,1.02,0.973,0.979,0.98,0.987,0.906,0.913,1.02,0.706,1.07,0.885,0.938
CC(C)Nc1nc(N)nc(Cl)n1,0.991,1.03,1.03,1.01,1.07,1.04,1.01,1,1.03,1.02,1.01,1.01,1.05,1.01,1.05,0.98,0.96,1.06,1.06,1.04
O=C(Oc1ccccc1)n1c(C(F)(F)F)nc2cc(Cl)c(Cl)cc21,0.177 (active),0.215 (active),0.121 (active),0.236 (active),0.0063 (active),0.0816 (active),0.0127 (active),0.891,0.561 (active),0.958,1.03,0.704 (active),0.588 (active),0.635 (active),0.71,0.431 (active),0.688 (active),0.0297 (active),0.106 (active),0.144 (active)
O.O=C(Nc1ccc(Cl)c(Cl)c1)Nc1cc(Cl)ccc1Oc1ccc(Cl)cc1S(=O)(=O)[O-].[Na+],1.16,0.906,0.22 (active),0.908,0.0107 (active),0.329 (active),0.00911 (active),0.912,0.829,0.619 (active),0.823,1.06,1.03,0.886,0.691,0.0949 (active),0.906,0.0102 (active),0.494 (active),0.861
